Drawing on PubChem BioAssay (NCI), this text covers growth inhibition for 9 compounds.

Test [1] is described as follows: NCI Yeast Anticancer Drug Screen. Data for the rad50 strain (AID 155).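 Also: 0% = growth of vehicle-only cultures of the same strain.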 The conditions noted are these: S. cerevisiae rad50 strain growth inhibition, stronger effect = higher value. The procedure, abridged: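 A DNA repair-deficient yeast mutant serves as the test organism; compound-induced growth inhibition is calculated against vehicle-treated cells.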
Test [2] in a line: NCI Yeast Anticancer Drug Screen. Data for the mec2-1 strain (AID 157). The conditions noted are these: S. cerevisiae mec2-1 strain, stronger effect = higher value. The procedure, abridged:
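Yeast mec2-1 mutant treated with compound. Readout: growth inhibition vs vehicle controls.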

Test [3] in a line: NCI Yeast Anticancer Drug Screen. Data for the sgs1 mgt1 strain (AID 161).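 Also: 0% = growth of cultures given vehicle only.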 The note with it: S. cerevisiae sgs1 mgt1 strain, stronger effect = higher value. The procedure, abridged:
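Genetically altered yeast, compound exposure, growth inhibition relative to vehicle.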

The nature of test [4]: NCI Yeast Anticancer Drug Screen. Data for the cln2 rad14 strain (AID 165).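 Also: 0% = growth equal to vehicle treated cultures.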 The conditions noted are these: S. cerevisiae cln2 rad14 strain, stronger effect = higher value. In short, it runs like this:
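cln2 rad14 yeast strain; compound exposure; growth inhibition read vs vehicle controls.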

The nature of test [5]: NCI Yeast Anticancer Drug Screen. Data for the bub3 strain (AID 167). The conditions noted are these: S. cerevisiae bub3 mutant strain, stronger effect = higher value. The procedure, abridged: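 Inhibition values come from growth of compound-treated mutant yeast normalised to vehicle-treated controls.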
The nature of test [6]: NCI Yeast Anticancer Drug Screen. Data for the mlh1 rad18 strain (AID 175). The note with it: S. cerevisiae mlh1 rad18 strain growth inhibition, stronger effect = higher value. In short, it runs like this:
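Yeast w/ defined DNA-repair lesions; compound exposure; growth vs vehicle controls → % inhibition.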

Where [7] appears, read: at 5.0 µM (retest, dose inferred, filed as 0.5).
Setting [8] is: at 50.0 µM (retest, dose inferred, filed as 5.0).

Structures are written as SMILES. Compounds without any hit were thinned out: in the full panel of roughly 79,000, 15% have a hit. Values without a mark were called inactive. Active and inactive are the calls of the source. Rule as the data show it: active = growth inhibition above about 70%; inactive = the rest.

As to `Cc1ccc(S(=O)(=O)/N=[Se](\C)c2ccccc2)cc1` (configuration not stated), the growth inhibition in test [1] (setting [7]) was 16%; in test [1] (setting [8]), 94% (active); in test [1] (at 50.0 µM), 93.7% (active); in test [2] (setting [7]), 11%; in test [2] (setting [8]) it was 95% (active); in test [2] (at 50.0 µM), 68.5%. Moreover, the growth inhibition was 18% in test [3] (setting [7]); 83% (active) in test [3] (setting [8]); 90.7% (active) in test [3] (at 50.0 µM); -1% in test [4] (setting [7]); 56% in test [4] (setting [8]); 60.9% in test [4] (at 50.0 µM). The growth inhibition was 2% in test [5] (setting [7]); 83% (active) in test [5] (setting [8]); 80% (active) in test [5] (at 50.0 µM); 13% in test [6] (setting [7]); 91% (active) in test [6] (setting [8]); 87.4% (active) in test [6] (at 50.0 µM).

For `CCOP(=S)(OCC)SSSP(=S)(OCC)OCC`, the growth inhibition is 6% in test [1] (setting [7]); 71% (active) in test [1] (setting [8]); 1.6% in test [1] (at 50.0 µM); 5% in test [2] (setting [7]); 62% in test [2] (setting [8]); 57.8% in test [2] (at 50.0 µM). In addition, the growth inhibition in test [3] (setting [7]) was 7%; in test [3] (setting [8]), 78% (active); in test [3] (at 50.0 µM) it was 15.7%; in test [4] (setting [7]) it was 5%; in test [4] (setting [8]) it was 20%; in test [4] (at 50.0 µM) it was 65.8%. In addition, the growth inhibition is 2% in test [5] (setting [7]); 84% (active) in test [5] (setting [8]); 70% (active) in test [5] (at 50.0 µM); 4% in test [6] (setting [7]); 49% in test [6] (setting [8]); 33.9% in test [6] (at 50.0 µM).

Take `CC1(CO)C(O)CCC2(C)C1CCC1CC3CC12CCC3(O)CO` (configuration not stated): the growth inhibition in test [1] (setting [7]) is 4%; in test [1] (setting [8]), 87% (active); in test [1] (at 50.0 µM), -3.35%; in test [2] (setting [7]), 65%; in test [2] (setting [8]) it was 99% (active); in test [2] (at 50.0 µM) it was -18.8%. The growth inhibition is 1% in test [3] (setting [7]); 80% (active) in test [3] (setting [8]); 19.1% in test [3] (at 50.0 µM); -13% in test [4] (setting [7]); 68% in test [4] (setting [8]); -0.7% in test [4] (at 50.0 µM). Moreover, the growth inhibition was -27% in test [5] (setting [7]); 77% (active) in test [5] (setting [8]); -10% in test [5] (at 50.0 µM); 14% in test [6] (setting [7]); 91% (active) in test [6] (setting [8]); 3.7% in test [6] (at 50.0 µM).

For the compound `Nc1nc(N)c(-c2ccc(Cl)c(Cl)c2)c(COc2cccc(CNS(=O)(=O)c3cccc(S(=O)(=O)F)c3)c2)n1`, the growth inhibition in test [1] (setting [7]) was -6%; in test [1] (setting [8]) it was 92% (active); in test [1] (at 50.0 µM) it was 89.5% (active); in test [2] (setting [7]), -4%; in test [2] (setting [8]) it was 70% (active); in test [2] (at 50.0 µM) it was 92.4% (active). Further, the growth inhibition in test [3] (setting [7]) is -1%; in test [3] (setting [8]), 85% (active); in test [3] (at 50.0 µM) it was 66.2%; in test [4] (setting [7]) it was -15%; in test [4] (setting [8]) it was 60%; in test [4] (at 50.0 µM) it was 77.2% (active). In addition, the growth inhibition in test [5] (setting [7]) is -4%; in test [5] (setting [8]) it was 62%; in test [5] (at 50.0 µM), 88.8% (active); in test [6] (setting [7]), -3%; in test [6] (setting [8]), 83% (active); in test [6] (at 50.0 µM) it was 96.3% (active).

As to `Cc1ccc(S(=O)(=O)N=S(=O)(CCCl)CCCl)cc1`, the growth inhibition in test [1] (setting [7]) was 16%; in test [1] (setting [8]), 98% (active); in test [1] (at 50.0 µM) it was 94% (active); in test [2] (setting [7]), 17%; in test [2] (setting [8]) it was 97% (active); in test [2] (at 50.0 µM) it was 88.5% (active). Further, the growth inhibition in test [3] (setting [7]) is 25%; in test [3] (setting [8]), 99% (active); in test [3] (at 50.0 µM), 97.5% (active); in test [4] (setting [7]), 18%; in test [4] (setting [8]), 94% (active); in test [4] (at 50.0 µM), 62.9%. Besides, the growth inhibition is 9% in test [5] (setting [7]); 89% (active) in test [5] (setting [8]); 47.4% in test [5] (at 50.0 µM); 27% in test [6] (setting [7]); 98% (active) in test [6] (setting [8]); 96.7% (active) in test [6] (at 50.0 µM).

For the compound `CC(=O)Nc1ccc([As](O[As](c2ccc(NC(C)=O)cc2)c2ccc([N+](=O)[O-])cc2)c2ccc([N+](=O)[O-])cc2)cc1` (configuration not stated), the growth inhibition in test [1] (setting [7]) was 99% (active); in test [1] (setting [8]), 100% (active); in test [1] (at 50.0 µM), 98.7% (active); in test [2] (setting [7]), 99% (active); in test [2] (setting [8]) it was 100% (active); in test [2] (at 50.0 µM), 99.7% (active). The growth inhibition was 100% (active) in test [3] (setting [7]); 99% (active) in test [3] (setting [8]); 99.5% (active) in test [3] (at 50.0 µM); 99% (active) in test [4] (setting [7]); 99% (active) in test [4] (setting [8]); 99.3% (active) in test [4] (at 50.0 µM). In addition, the growth inhibition is 99% (active) in test [5] (setting [7]); 99% (active) in test [5] (setting [8]); 99.4% (active) in test [5] (at 50.0 µM); 99% (active) in test [6] (setting [7]); 99% (active) in test [6] (setting [8]); 99% (active) in test [6] (at 50.0 µM).

For `CC(=O)O[C@H]1CC[C@@]2(C)C(=CC[C@@H]3[C@@H]2CC[C@]2(C)C(=O)[C@@H](CN4CC4)C[C@@H]32)C1`, the growth inhibition in test [1] (setting [7]) was 2%; in test [1] (setting [8]) it was 97% (active); in test [1] (at 50.0 µM), 59.7%; in test [2] (setting [7]), 7%; in test [2] (setting [8]), 99% (active); in test [2] (at 50.0 µM), 54%. Further, the growth inhibition in test [3] (setting [7]) is 22%; in test [3] (setting [8]), 99% (active); in test [3] (at 50.0 µM), 68.5%; in test [4] (setting [7]) it was 5%; in test [4] (setting [8]), 75% (active); in test [4] (at 50.0 µM), 62.6%. For the same compound, the growth inhibition in test [5] (setting [7]) is 6%; in test [5] (setting [8]), 97% (active); in test [5] (at 50.0 µM), 39%; in test [6] (setting [7]) it was 4%; in test [6] (setting [8]) it was 98% (active); in test [6] (at 50.0 µM), 62%.

As for `CCC[CH2][Sn]1([CH2]CCC)[O]C2C(O)OC(CO)C(O)C2[O]1` (configuration not stated), the growth inhibition in test [1] (setting [7]) is 84% (active); in test [1] (setting [8]), 99% (active); in test [1] (at 50.0 µM), 99% (active); in test [2] (setting [7]) it was 74% (active); in test [2] (setting [8]) it was 99% (active); in test [2] (at 50.0 µM) it was 99.3% (active). Moreover, the growth inhibition in test [3] (setting [7]) was 82% (active); in test [3] (setting [8]), 99% (active); in test [3] (at 50.0 µM), 99% (active); in test [4] (setting [7]), 64%; in test [4] (setting [8]), 99% (active); in test [4] (at 50.0 µM), 99% (active). The growth inhibition is 80% (active) in test [5] (setting [7]); 99% (active) in test [5] (setting [8]); 98.7% (active) in test [5] (at 50.0 µM); 81% (active) in test [6] (setting [7]); 99% (active) in test [6] (setting [8]); 98.6% (active) in test [6] (at 50.0 µM).

Regarding `CCO[C@@H]([CH2][Hg][Cl])[C@](C)([CH2][Hg][Cl])OCC`, the growth inhibition was 99% (active) in test [1] (setting [7]); 99% (active) in test [1] (setting [8]); 99.4% (active) in test [1] (at 50.0 µM); 99% (active) in test [2] (setting [7]); 99% (active) in test [2] (setting [8]); 99.6% (active) in test [2] (at 50.0 µM). The growth inhibition in test [3] (setting [7]) is 99% (active); in test [3] (setting [8]) it was 99% (active); in test [3] (at 50.0 µM), 99.5% (active); in test [4] (setting [7]), 98% (active); in test [4] (setting [8]) it was 99% (active); in test [4] (at 50.0 µM), 99.3% (active). Besides, the growth inhibition in test [5] (setting [7]) is 99% (active); in test [5] (setting [8]) it was 99% (active); in test [5] (at 50.0 µM) it was 99.3% (active); in test [6] (setting [7]), 99% (active); in test [6] (setting [8]) it was 99% (active); in test [6] (at 50.0 µM), 99.3% (active).
